The values that follow come from PubChem BioAssay AID1345085 (National Center for Advancing Translational Sciences (NCATS), 2018).

SMILES strings stand for the structures. Results filed as inconclusive are left out. Activity calls are given as the source filed them. Calls follow the shape of the dose curve; as a rule, active = well fitted cell-killing curve with a large enough effect; inconclusive = small, poorly fitted or top-dose-only effect, or effect the other way; inactive = no such curve, though single readings can be large or run the other way.
% is scaled to controls: 0 for no effect and ±100 for the full control effect; potency is read from the fitted curve at half-maximal effect.

For the assay, the system named is Es-2. The assay is described as follows: Confirmatory qHTS for gynecologic anti-cancer compounds from libraries of approved drugs and bioactive compounds. Also: nearly all actives have a fitted effect of over 55% in size. The following applies: gynecologic cancer cell panel viability, ATPlite luminescence, 48 h; series mostly up to 57.6 µM. An outline of the steps:
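ATPlite luminescence read-out of cell viability; IC50 from 11-point 1:3 titrations, 57.5 uM to 0.977 nM, 48 h compound exposure at 37 C, 5% CO2. Cells seeded at 1,000/well 16 h before dosing.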
Consider `Cc1ccccc1C(OCCN(C)C)c1ccccc1` (stereo not drawn), for which the Potency result is “inactive”.
On the same count and under the same terms, to `Cn1cc(-c2ccc3ncc(Cc4ccc5ncccc5c4)n3n2)cn1` belongs “inactive”; to `Nc1ncn([C@@H]2O[C@H](CO)[C@@H](O)[C@H]2O)c(=O)n1`, 12.2 µM (active).
On to `CC[C@H](Nc1ncnc2nc[nH]c12)c1nc2cccc(F)c2c(=O)n1-c1ccccc1`, for which the activity change, negative = viability loss was 8.76% [at 10.7 µM] (inactive).
For `COc1cc2c(c(OC)c1OC)-c1ccc(OC)c(=O)cc1[C@@H](NC(C)=O)CC2`, the Potency was 0.0708 µM (active).
As for `N=C(N)c1ccc(OCCCCCOc2ccc(C(=N)N)cc2)cc1`, the Potency result was “inactive”.
Regarding `O=C(NOCC1CC1)c1ccc(F)c(F)c1Nc1ccc(I)cc1Cl`, the Potency was 1.53 µM (active).
Same read-out and setting: to `Cc1cc(C(=O)N2CCN(c3cccc(Cl)c3)CC2)n(-c2ccccc2)n1` belongs 2.43 µM (active); to `CCC1C(=O)N(C)c2cnc(Nc3ccc(C(=O)NC4CCN(C)CC4)cc3OC)nc2N1C1CCCC1` (stereo not drawn), 0.0611 µM (active); to `CCN(CC)CCNC(=O)c1c(C)[nH]c(/C=C2\C(=O)Nc3ccc(F)cc32)c1C`, 25.1 µM (active).
On the same count and under the same terms, to `CC(C)Oc1ccc(C(=O)NC(CNC(=O)CN(C)C)Cc2ccc(-c3cn4cccc(C(C)O)c4n3)cc2)cc1Cl` (stereo not drawn) belongs 0.385 µM (active); to `O=C(CCCCCCNC(=O)c1cnc(N(c2ccccc2)c2ccccc2)nc1)NO`, 13.7 µM (active); to `COc1cc2c(Oc3ccc(-c4cnc(Nc5ccc(F)cc5)n(C)c4=O)cc3F)ccnc2cc1OCCCN1CCOCC1`, “inactive”.
In the case of `COC(C)(C)CCn1nc(Nc2c(C)cccc2C)c2cnc(Nc3ccc(OCCN4CCCC4)c(F)c3)nc21`, the Potency result is “inactive”.
For `Cc1nc(N)sc1-c1ccnc(Nc2ccc(N3CCOCC3)cc2)n1`, the Potency is 9.68 µM (active).
Still for that read-out and setting: to `CC1=C(/C=C/C(C)=C/C=C/C(C)=C/C(=O)Nc2ccc(O)cc2)C(C)(C)CCC1` belongs 27.3 µM (active); to `NC(=O)c1cnc(-c2ccc(C3(N)CCC3)cc2)c(-c2ccccc2)c1`, 24.3 µM (active); to `CC(C)n1nc(-c2cc3cc(O)ccc3[nH]2)c2c(N)ncnc21`, 4.85 µM (active).
Same read-out and setting: to `CCC1C(=O)N(C)c2cnc(Nc3ccc(C(=O)NC4CCC(N5CCN(CC6CC6)CC5)CC4)cc3OC)nc2N1C(C)C` (stereo not drawn) belongs 1.22 µM (active).
Same read-out and setting: to `CN(NC(=O)CC(=O)NN(C)C(=S)c1ccccc1)C(=S)c1ccccc1` belongs 0.611 µM (active); to `CNC1CCC(N(Cc2cccc(-c3ccncc3)c2)C(=O)c2sc3ccccc3c2Cl)CC1` (stereo not drawn), 24.3 µM (active).
As for `NC1(c2ccc(-c3nc4ccn5c(=O)[nH]nc5c4cc3-c3ccccc3)cc2)CCC1`, the Potency result is “inactive”.
In the case of `CN(C)CC/C=C1\c2ccccc2COc2ccccc21`, the Potency entry was “inactive”.
